Holding throughout (test): NCI-60 one-dose screen, 48 h (100 = growth as untreated, 0 = no growth, -100 = all killed)
Details in all cases: 10 µM unless noted

The test system of assay [1] is SR leukemia.
For assay [2], the system named is RPMI-8226 leukemia.
Assay [3] deals with OVCAR-8 ovarian.
Assay [4] deals with OVCAR-5 ovarian.
For assay [5], the system named is OVCAR-4 ovarian.
Assay [6] deals with SK-OV-3 ovarian.
Assay [7] has as its system IGROV1 ovarian.
Assay [8] has as its system OVCAR-3 ovarian.
Assay [9] has as its system HS 578T breast.
The test system of assay [10] is NCI/ADR-RES ovarian.
The test system of assay [11] is T-47D breast.
The subject of assay [12] is BT-549 breast.
In assay [13] the test system is MDA-MB-435 melanoma.
Assay [14] has as its system SW-620 colon.
Assay [15] relates to MCF7 breast.
Assay [16] has as its system HCT-116 colon.
The test system of assay [17] is HCC-2998 colon.
For assay [18], the system named is KM12 colon.
Assay [19] has as its system MDA-MB-468 breast.

This is part of a sample that, as a whole, favours compounds with a hit. Of some 83,000 tested, about 20% had one in any assay.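 Single-dose data. Exposure time 48 hours. Values below 10 considered active.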 A number with no mark means an inactive call. The source made the active and inactive calls.

With `Cc1ccc(S(=O)(=O)c2nc(S(=O)(=O)c3ccc(C)cc3)c(N3CCC(O)CC3)s2)cc1`, the growth is 15.7% in [1]; 53.4% in [2]; 75.3% in assay [3]; 104% in assay [4]; 65% in assay [5]; 97.6% in [6]. The growth in assay [7] was 75.6%; in assay [8] it was 72.9%; in assay [9], 59.3%; in assay [10], 74.5%; in assay [11], 60.1%; in assay [12], 49.5%. For the same molecule, the growth in assay [13] was 16.8%; in assay [14] it was 44.7%; in [15], 43.4%; in assay [16] it was 53.7%; in assay [17], 90.6%; in [18], 72.6%. Moreover, the growth in assay [19] is -20.7% (active).

On to `CN(C)c1ccnc(CNCCSC2(c3ccc(C(F)(F)F)cc3)c3ccccc3C=Cc3ccccc32)c1`, for which the growth is -53% (active) in assay [1]; -48.9% (active) in assay [2]; -77.2% (active) in assay [3]; 1.89% (active) in assay [4]; 13% in assay [5]; 8.64% (active) in [6]. The growth in assay [7] is 9.31% (active); in assay [8], -40.5% (active); in assay [9] it was -18% (active); in assay [10], -73.6% (active); in [11], -60.8% (active); in assay [12] it was -6.19% (active). The growth in [13] is -78.3% (active); in assay [14], -82.8% (active); in assay [15], -89.2% (active); in [16] it was -37.8% (active); in assay [17], -93.9% (active); in assay [18] it was -31.5% (active). The growth in assay [19] was -57.7% (active).

`O=C(NN1C(=O)/C(=C/C=C/c2ccc([N+](=O)[O-])o2)SC1=S)c1cccc(O)c1`: the growth in assay [1] is 2.86% (active); in assay [2], -10.1% (active); in [3], -80.3% (active); in [4], -98.5% (active); in assay [5], -100% (active); in assay [6] it was -80.9% (active). Further, the growth is -97.9% (active) in assay [7]; -100% (active) in [8]; -14.6% (active) in assay [9]; -32.1% (active) in [10]; -44.1% (active) in assay [11]; -96% (active) in assay [12]. The growth in [13] is -93.3% (active); in assay [14], -71.1% (active); in assay [15], -61.9% (active); in [16] it was -77.1% (active); in assay [17], -94.8% (active); in [18] it was -92.6% (active). In addition, the growth in assay [19] was -73.4% (active).

In the case of `COc1ccccc1C(=O)NN1C(=O)/C(=C/C2=Cc3ccccc3OC2)SC1=S`, the growth was 92.1% in assay [1]; 88.6% in assay [2]; 99.9% in assay [3]; 109% in [4]; 102% in [5]; 94.5% in assay [6]. Also, the growth is 107% in assay [7]; 107% in assay [8]; 111% in assay [9]; 107% in assay [10]; 104% in assay [11]; 83.6% in [12]. The growth in assay [13] was 110%; in assay [14] it was 114%; in [15], 92.9%; in assay [16], 95.7%; in [17], 117%; in assay [18], 99.5%. In addition, the growth in assay [19] is 115%.

`Cc1cccc(Nc2nc3ccccc3nc2/C=C/c2ccc(F)cc2)c1`: the growth is 87.2% in assay [1]; 91.8% in assay [2]; 85.1% in assay [3]; 101% in assay [4]; 88.9% in assay [5]; 105% in [6]. The growth is 75.3% in [7]; 108% in assay [8]; 83.8% in [9]; 91.1% in assay [10]; 78.9% in [11]; 99.2% in assay [12]. The growth in assay [13] was 96.8%; in [14], 88.2%; in [15], 60.9%; in assay [16], 81%; in assay [17], 94.2%; in assay [18], 96.5%. Further, the growth in [19] was 90%.

Take `CCCSc1nc(NCCc2c[nH]c3ccccc23)c(C#N)c(-c2ccc(OC)cc2)n1`: the growth in [1] was 4.81% (active); in assay [2], 23.9%; in [3] it was 67.9%; in [4], 82.1%; in assay [5] it was 61.2%; in assay [6] it was 90.6%. Moreover, the growth in assay [7] was 91.2%; in assay [8] it was 82.3%; in assay [9] it was 42.9%; in [10], 47.9%; in assay [11] it was 15.3%; in assay [12], 83.2%. Besides, the growth in assay [13] is 62.5%; in assay [14], 42.5%; in assay [15], 7.41% (active); in [16], 20.8%; in assay [17], 48%; in [18], 37.1%. Further, the growth in assay [19] is 26.4%.

Consider `COc1ccc(Cc2nn(CC(=O)N/N=C/c3ccc(F)cc3)c(=O)c3c(C)noc23)cc1`, for which the growth was 53.2% in assay [1]; 64.7% in assay [2]; 38.6% in assay [3]; 55% in [4]; -35.8% (active) in assay [5]; -72.1% (active) in assay [6]. For the same molecule, the growth was 39.7% in [7]; 47% in assay [8]; 23.1% in [9]; 38.4% in assay [10]; -14.1% (active) in assay [11]; 43.2% in assay [12]. For the same molecule, the growth in assay [13] is 48.1%; in [14] it was 61.4%; in assay [15], 56.5%; in assay [16] it was 5.98% (active); in assay [17] it was 39.3%; in assay [18] it was 73.1%. Further, the growth in assay [19] is 63.2%.

For the molecule `O=C(c1ccccc1)c1ccc2nc(-c3ccc(F)cc3)[nH]c2c1`, the growth in assay [1] was 27.9%; in [2], 43.1%; in [3], 83.3%; in assay [4] it was 41.5%; in assay [5], 49.5%; in assay [6] it was 74%. Besides, the growth in assay [7] was 45.9%; in assay [8] it was 32.6%; in assay [9] it was 65.1%; in assay [10], 58.3%; in assay [11] it was 47.5%; in [12], 40.1%. Also, the growth in assay [13] was 57.6%; in assay [14], 28.2%; in [15], 35.9%; in assay [16], 41.7%; in assay [17] it was 91%; in [18], 65%. In assay [19], the growth was 42.8%.

For the origin of these results see PubChem BioAssay (NCI).
